Bioassay records deposited in PubChem by The Scripps Research Institute Molecular Screening Center.
An excerpt weighted towards active compounds, which were near 2.5% of everything screened.
LEDGF integ inh = blockers of LEDGF/p75-dependent integrase strand transfer – biochemical, TR-FRET, high throughput, primary screen; inhibition, % at 3.7 µM; TR-FRET IN-LEDGF/p75 DNA integration, Eu/Cy5; hit rate 0.64% among 370,000; HIV-1 integrase (with human LEDGF/p75);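 active means inhibition above the screen-wide mean plus 3 SD, cut at about 13% in these data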;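 further: signal is the Cy5 over europium emission ratio at 671 and 618 nm; 0% = plate median of compound wells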
UHRF1 MBD2 ctr = UHRF1 methylated DNA binding inhibitors, primary screen, counter-screen for MBD2 inhibitor project, biochemical, TR-FRET, human UHRF1, single concentration; E3 ubiquitin-protein ligase UHRF1 (Homo sapiens), Q96T88; UHRF1 binding to methylated oligo; inhibition, % at 4.4 µM; hit rate 0.75% among 370,000; AID 687016, 2013; in the data active means inhibition above about 21%;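 further: UHRF1 SRA domain binding a hemimethylated CpG hairpin DNA probe; 0% = median of test compound wells and 100% = reference inhibitor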
PRMT1 FP inh = PRMT1 methyltransferase inhibitors, primary screen, biochemical, fluorescence polarization; Protein arginine N-methyltransferase 1 (Homo sapiens), Q99873; recombinant PRMT1, activity-based probe fluorescence polarization; inhibition, % at 2.79 µM; hit rate 1.3% among 370,000;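 active means inhibition above about 21% made by adding two undisclosed values, limit read from the data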
Target sequence (Q99873 whole entry, looked up): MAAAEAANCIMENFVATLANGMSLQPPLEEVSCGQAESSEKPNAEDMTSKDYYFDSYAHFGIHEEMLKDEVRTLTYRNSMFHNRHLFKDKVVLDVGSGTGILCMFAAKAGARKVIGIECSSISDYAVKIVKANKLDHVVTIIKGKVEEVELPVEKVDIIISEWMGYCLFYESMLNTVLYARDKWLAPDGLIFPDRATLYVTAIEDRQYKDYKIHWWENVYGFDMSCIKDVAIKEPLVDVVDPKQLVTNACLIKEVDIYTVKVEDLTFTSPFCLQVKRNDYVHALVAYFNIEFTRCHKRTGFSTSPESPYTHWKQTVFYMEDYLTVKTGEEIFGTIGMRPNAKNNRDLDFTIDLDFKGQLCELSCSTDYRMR
MBD2 DNA inh = inhibitors of MBD2 binding to methylated DNA, primary screen, biochemical, TR-FRET, DNA-binding domain, human. Methyl-CpG-binding domain protein 2 (Homo sapiens), Q9UBB5. MBD2 binding to methylated oligonucleotide. inhibition, % at 4.4 µM. hit rate 0.31% among 370,000. AID 686964, 2013; in the data active means inhibition above about 13%
Starred values were filed as active, the others as inactive.

SMILES | LEDGF integ inh | UHRF1 MBD2 ctr | PRMT1 FP inh | MBD2 DNA inh
N=c1scc(-c2ccccc2)n1/N=C/c1ccco1 | 2.1 | 0.5 | 33.9* | 6.5
O=C(COc1ccc(-c2nnco2)cc1)N1CCOCC1 | 0.0 | -0.4 | -3.7 | -5.3
CCOC(=O)C1=C(COC(=O)[C@@H](NC(=O)c2cccc(C)c2)C(C)C)NC(=O)NC1C (stereo not given in full) | -2.2 | 21.5* | 0.0 | 3.2
O=C(NC1CCCCC1)C1c2ccccc2OCC(=O)N1C1CC1 (stereo not given) | -4.5 | 17.7 | 3.8 | 5.2
Cc1cc(C)cc(N2CN=c3s/c(=C\c4ccco4)c(=O)n3C2)c1 | 4.5 | -4.4 | 0.0 | -8.2
O=C(CNC(=O)c1ccccc1F)Nc1ccccc1C(F)(F)F | 7.3 | -0.1 | -1.4 | -0.2
CSc1nnc(-c2cccc(NC(=O)c3ccccc3)c2)n1C | -1.2 | 25.8* | 1.1 | -3.1
O=C(CSc1nnc(-c2ccccc2)c(-c2ccccc2)n1)N1CCOCC1 | 1.6 | 1.1 | 1.8 | -2.9
CCOc1cc(C(=O)NC(C)CC)cc(OCC)c1OCC (stereo not given) | -0.1 | 26.9* | -2.1 | 2.6
CCn1c(=O)n(CC)c2cc(N3CCCC3)c(NC(=O)c3ccccc3C)cc21 | -0.7 | 22.9* | 4.2 | 9.0
Cc1c(C)n(C(=O)CSc2nc3ccccc3[nH]2)c2ccccc12 | 3.3 | 47.2* | 4.0 | 8.6
COc1ccc(Cn2c(SCC(=O)NCc3ccco3)nc3ccsc3c2=O)cc1 | 20.5* | 5.5 | 1.4 | -4.1
CC(=O)NN1C(=O)c2ccccc2NC1c1ccccc1F (stereo not given) | -4.0 | 62.8* | 3.4 | 1.8
CC(C)C[C@@H]1CC2=C(C(=O)OC(C)(C)O2)[C@H](c2ccc(Cl)cc2)O1 | -1.6 | -1.5 | -2.6 | 6.9
COCCNC(=O)CN(C(=O)CCC(=O)Nc1ccccn1)c1ccc(C)c(C)c1 | -0.9 | 0.0 | -0.2 | -2.0
CC(C)NC(=O)c1c(CSc2ccccc2)noc1C(=O)NCc1ccccc1 | 0.8 | 22.2* | -2.3 | -2.1
Cn1cc(S(=O)(=O)Oc2ccccc2)c(=O)n(C)c1=O | -5.6 | 28.3* | 2.4 | 4.1
O=C(CN1C(=O)CC(c2ccccc2)S(=O)(=O)c2ccccc21)N1CCCCC1 (stereo not given) | 0.9 | 23.9* | -2.5 | 2.3
COc1cccc(C2/C(=C(/O)c3ccc(C)cc3)C(=O)C(=O)N2Cc2ccco2)c1 (stereo not given) | 1.9 | 28.6* | 1.7 | 1.8
O=C(COc1cccnc1[N+](=O)[O-])c1ccc(Cl)s1 | 7.5 | -4.0 | 51.7* | -8.5
CC(C)c1ccc(N2C(=O)C(Cl)=C(N3CCOCC3)C2=O)cc1 | 0.4 | -0.8 | 1.0 | 2.7
CCN(CC)C(=O)C1=C(C)N(Cc2ccc(C(C)(C)C)cc2)C(=O)C(CC(=O)NCC2CCCCC2)C1 (stereo not given) | 1.9 | 12.9 | -2.3 | 3.2
O=C1CCC[C@H]2C[C@H](NCc3ccc(Cl)c(C(F)(F)F)c3)CC[C@]23CCCN13 | 1.1 | -0.8 | -1.5 | 0.0
CCOC(=O)C(Cc1ccc(NC(=O)/C(=C\c2ccccc2)NC(=O)c2ccccc2)cc1)N1C(=O)c2ccccc2C1=O (stereo not given) | 3.3 | 3.0 | -0.4 | -3.5
COC(=O)c1cc(-c2ccc(C(C)(C)C)cc2)c(=O)n2c1CCC2 | 3.5 | -0.3 | -5.2 | -3.9
SMILES | LEDGF integ inh | UHRF1 MBD2 ctr | PRMT1 FP inh | MBD2 DNA inh
Cc1cc(C)n(CCCNC(=O)CCNS(=O)(=O)c2ccccc2C(F)(F)F)n1 | 1.4 | 23.8* | 2.6 | -1.0
Clc1ccc(-c2nc3ccc(Br)cn3c2Cc2ccccc2)cc1 | -1.8 | 20.1 | -1.9 | 2.7
CC(C)COC(=O)c1ccccc1OC(=O)c1ccncc1 | 5.4 | 25.4* | 2.8 | 9.6
O=C(Nc1ccc2nsnc2c1)N1CCCCCC1 | 0.6 | -4.1 | -2.1 | 0.9
Cc1cc(C(=O)NP(=O)(N2CCOCC2)N2CCOCC2)c(C)n1-c1ccc(Br)cc1 | -0.4 | 21.2* | 0.3 | 5.6
O=C1CSC(=S)N1N=C1CCCCCC1 | 2.3 | -9.8 | 23.0* | -1.5
O=C(Nc1ccc(F)cc1F)c1cc(-c2ccco2)nc2ccccc12 | -0.3 | -0.7 | 22.6* | 1.2
CCOC(=O)C1=C(C)N=c2s/c(=C3/C(=O)Nc4ccccc43)c(=O)n2C1c1ccc(C)cc1 (stereo not given) | -5.2 | -5.8 | 22.9* | 2.2
Cc1cc(C(=O)COC(=O)c2ccc[nH]c2=O)c(C)n1-c1ccccc1F | -3.1 | 0.0 | 3.6 | 3.6
Cc1[nH]c2ccccc2c1SCC(=O)N1CCC(C)CC1 | -0.6 | 25.1* | -3.0 | 1.8
Oc1ccccc1/C=N/n1c(-c2ccccc2)n[nH]c1=S | -4.9 | -2.1 | 4.9 | 0.2
C=CCN1[C@H](COCc2ccccc2)C=CS1(=O)=O | -8.8 | -1.5 | 0.0 | -3.9
O=C(Cc1ccccc1)Nc1ccccc1Sc1ccccc1 | -3.2 | -0.6 | 3.1 | 1.4
CCOC(=O)NC[C@@]1(C(=O)OC)CC(=O)N(Cc2ccc(Cl)cc2)[C@@H]1c1ccc(OC)cc1 | 2.6 | 0.3 | -4.2 | 2.5
CN(C)CCOC(C)(c1ccccc1)c1ccccn1 (stereo not given) | 2.9 | 65.6* | -0.3 | -1.1
Cc1ccc(NNS(=O)(=O)c2ccc(C)cc2)cc1 | -0.5 | 1.4 | 64.5* | -4.5
O=C(Nc1ccc2c(c1)C(=O)NC2=O)c1cccc(C(F)(F)F)c1 | 4.0 | 20.8* | -5.2 | 7.3
COc1cc(C(Nc2ccc3c(c2)OCO3)C(=O)NC2CCCCC2)cc(OC)c1OC (stereo not given) | 0.8 | -6.8 | 24.7* | 0.0
O=C(C[C@H]1C/C=C\CC[C@H](Cc2ccc(F)cc2)C(=O)O[C@H](c2ccccc2)CNC1=O)N[C@H](CO)Cc1ccccc1 | -3.6 | -1.5 | -1.0 | 3.6
CSc1ccccc1NC(=O)Cc1ccccc1 | 3.9 | 23.3* | 3.5 | 11.8
NC(=O)c1c(NC(NC(=O)c2ccco2)C(=O)c2ccc(Cl)cc2)sc2c1CCCC2 (stereo not given) | -2.1 | -3.1 | 24.3* | -3.9
Cc1nc(N(C)C)c2sc(=S)n(C)c2n1 | -3.5 | 27.4* | 2.7 | -0.9
CCN(CC)CCCNC(=O)c1ccccc1C | -4.5 | 18.4 | -2.6 | -0.6
CCN=C1S/C(=C\c2cn(C(C)=O)nc2-c2ccccc2)C(=O)N1CC | -2.1 | -1.4 | -2.5 | -4.5
CCC(C)c1ccccc1N1CC(C(=O)N2CCN(S(=O)(=O)c3ccccc3Br)CC2)CC1=O (stereo not given) | -1.3 | 0.3 | -0.3 | -0.9
O=S1(=O)c2c(NCc3ccco3)cccc2Oc2ccccc2CN1Cc1cn(Cc2cccc(F)c2)nn1 | -0.1 | 1.3 | 0.6 | -4.1
O=C(Cc1ccc(Cl)c(Cl)c1)N1CCOCC1 | 2.7 | 3.4 | -3.8 | -2.9
Cc1cccc(C)c1NC(=O)CN(C)C(=O)c1cccc(-n2cccc2)c1 | 5.7 | 5.1 | 1.5 | 3.9
